The experiment in a line: NCI Yeast Anticancer Drug Screen. Data for the CLN2oe strain (AID 163).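 Further: 0% = growth of vehicle-only control cultures.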 The conditions noted are these: S. cerevisiae CLN2oe strain, stronger effect = higher value. Here is the method: Growth inhibition of yeast strains with defined genetic alterations is measured as a screen for potential anti-cancer activity. Selected strains with alterations in DNA damage repair or cell cycle control were exposed to compounds and growth inhibition was measured relative to vehicle treated controls. The strain used in this assay is CLN2oe

Here are results for 8 compounds from PubChem BioAssay (NCI).

The panel holds about 79,000 compounds, 15% with a hit somewhere; the sample as a whole holds those more often. Unmarked numbers belong to inactive results. Activity calls are given as the source filed them. No stated cut-off is given here; in the data, active means growth inhibition above about 70%; inactive means the rest.

For the compound `Cc1ccc2c(c1N)C(=O)c1ccccc1C2=O`, the growth inhibition reads like this: (at 1.2 µM) -4%; (at 3.7 µM) -3%; (at 11.0 µM) -4%; (at 33.0 µM) -4%; (at 100.0 µM) 6%.

On to `Cc1c2ccccc2cc2ccccc12`, for which the growth inhibition is 9% (at 1.2 µM); 29% (at 3.7 µM); 82% (active) (at 11.0 µM); 99% (active) (at 33.0 µM); 99% (active) (at 100.0 µM).

As for `[O-][n+]1c2cccc(O)c2[n+]([O-])c2cccc(O)c21`, the growth inhibition reads like this: (at 1.2 µM) 0%; (at 3.7 µM) 0%; (at 11.0 µM) 3%; (at 33.0 µM) 11%; (at 100.0 µM) 11%.

As for `COC(=O)C(F)C(Br)C(=O)OC` (stereo not given), the growth inhibition is, setting by setting: (at 1.2 µM) 43%; (at 3.7 µM) 91% (active); (at 11.0 µM) 97% (active); (at 33.0 µM) 98% (active); (at 100.0 µM) 100% (active).

On to `c1cc2c(cc1C1OC[C@H]3[C@@H](c4ccc5c(c4)OCO5)OC[C@@H]13)OCO2` (stereo not given in full), for which the growth inhibition runs as follows: (at 1.2 µM) -7%; (at 3.7 µM) -9%; (at 11.0 µM) -10%; (at 33.0 µM) -9%; (at 100.0 µM) -7%.

For the compound `Nc1nnc(N)n1-n1c(N)nnc1N`, the growth inhibition is, setting by setting: (at 1.2 µM) -3%; (at 3.7 µM) -14%; (at 11.0 µM) -8%; (at 33.0 µM) -6%; (at 100.0 µM) -4%.

On to `Cc1c(N)nc([C@H](CC(N)=O)NC[C@H](N)C(N)=O)nc1C(=O)N[C@H](C(=O)N[C@H](C)[C@@H](O)[C@H](C)C(=O)N[C@H](C(=O)NCCc1nc(-c2nc(C(=O)NCCC[S+](C)C)cs2)cs1)[C@@H](C)O)C(OC1OC(CO)C(O)C(O)C1OC1OC(CO)C(O)C(OC(N)=O)C1O)c1cnc[nH]1` (stereo not given in full), for which the growth inhibition is 2% (at 1.2 µM); -7% (at 3.7 µM); 14% (at 11.0 µM); 43% (at 33.0 µM); 94% (active) (at 100.0 µM).

Turning to `O=[N+]([O-])O.[NH-]C1CCCCC1[NH-].[NH-]C1CCCCC1[NH-].[NH-]C1CCCCC1[NH-].[OH-].[OH-].[OH-].[Pt+4].[Pt+4].[Pt+4]` (stereo not given), the growth inhibition by setting is: (at 1.2 µM) -8%; (at 3.7 µM) -17%; (at 11.0 µM) -17%; (at 33.0 µM) -23%; (at 100.0 µM) -13%.
